Experimental data as given in PubChem BioAssay (NCATS).
Records with an inconclusive call do not appear. Activity calls are given as the source filed them. Calls follow the shape of the dose curve; as a rule, active = well fitted curve in the direction sought with a large enough effect; inconclusive = small, poorly fitted or top-dose-only effect, or another doubt; inactive = no such curve, though single readings can be large; an effect the other way counts as inactive or inconclusive.

How the values were obtained:
NIH3T3 = assay: qHTS assay to identify novel small-molecules to repurpose for Merkel cell carcinoma treatment (AID 1296009); conditions: MCC and control cell lines, CellTiter-Glo viability, 72 h; at 44.8 µM (top of the series) unless noted; also: nearly all actives have a fitted effect of over 60% in size
Summary of the method: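 After compound transfer in DMSO, plates were kept 72 hr at 37 degree celsius. Luminescent ATP signal from CellTiter-Glo served as viability measure, normalized against DMSO and no-cell controls.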

C33A = assay: Primary qHTS to identify gynecologic anti-cancer compounds using libraries of approved drugs and bioactive compounds (AID 1345084); conditions: Gynecologic cancer cell panel viability, ATPlite luminescence, 48 h; series mostly up to 57.5 µM; also: nearly all actives have a fitted effect of over 55% in size
Summary of the method: (§1)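 ATP-based viability (ATPlite), 1,000 cells/well, 16 h pre-incubation, 48 h compound at 37 C, 5% CO2, 15 min RT before read.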

CAOV3 = assay: as above; conditions: Gynecologic cancer cell panel viability, ATPlite luminescence, 48 h; series mostly up to 57.5 µM
Summary of the method: as §1

CASKI = assay: as above; conditions: Gynecologic cancer cell panel viability, ATPlite luminescence, 48 h; series mostly up to 57.5 µM
Summary of the method: as §1

Es-2 = assay: as above; conditions: Gynecologic cancer cell panel viability, ATPlite luminescence, 48 h; series mostly up to 57.5 µM
Summary of the method: as §1

HeLa = assay: as above; conditions: Gynecologic cancer cell panel viability, ATPlite luminescence, 48 h; series mostly up to 57.5 µM
Summary of the method: as §1

Hek293T = assay: as above; conditions: Gynecologic cancer cell panel viability, ATPlite luminescence, 48 h, control line for the selectivity index; series mostly up to 57.5 µM
Summary of the method: as §1

JEG-3 = assay: as above; conditions: Gynecologic cancer cell panel viability, ATPlite luminescence, 48 h; series mostly up to 57.5 µM
Summary of the method: as §1

Measured: Potency

CCC(NC(=O)CC(NC(=O)C(CO)NC(=O)C(CC)NC(=O)c1ccc[nH]1)c1ccccc1)C(=O)O (stereo not drawn)
inactive: NIH3T3 inactive [at 17.4 µM] | C33A | CAOV3 | CASKI | Es-2 | HeLa | Hek293T | JEG-3

CC1CCC2C(C)(C)CC(C)(CO)C2(O)C1C(=O)O (stereo not drawn)
inactive: all assays above

COC1C2=C(COC2=O)C2(C)CCCC(C)(CO)C2C1OC(=O)c1ccccc1 (stereo not drawn)
inactive: NIH3T3 inactive [at 17.4 µM] | C33A | CAOV3 | CASKI | Es-2 | HeLa | Hek293T | JEG-3

O=C(O)CCc1cccc(O[C@@H]2O[C@H](CO)[C@@H](O)[C@H](O)[C@H]2O)c1O
inactive: all assays above

C=C(C)C(=O)O[C@H]1C[C@@](C)(OC(C)=O)[C@@]2(O)CC[C@@](C)(O)[C@H](OC(C)=O)[C@@]23OC(=O)C(COC)=C13
inactive: NIH3T3 inactive [at 17.4 µM] | C33A | CAOV3 | CASKI | Es-2 | HeLa | Hek293T | JEG-3

COC1=CC(=O)C[C@@H](C)[C@]12Oc1cc(OC)cc(OC)c1C2=O
inactive: all assays above

CC(C)=CCC[C@](C)(O[C@@H]1O[C@H](CO[C@@H]2OC[C@@H](O)[C@H](O)[C@H]2O)[C@@H](O)[C@H](O)[C@H]1O)[C@H]1CC[C@]2(C)[C@@H]1[C@H](O)C[C@@H]1[C@@]3(C)CC[C@H](O[C@@H]4O[C@H](CO)[C@@H](O)[C@H](O)[C@H]4O[C@@H]4O[C@H](CO)[C@@H](O)[C@H](O)[C@H]4O)C(C)(C)[C@@H]3CC[C@]12C
inactive: NIH3T3 inactive [at 17.4 µM] | C33A | CAOV3 | CASKI | Es-2 | HeLa | Hek293T | JEG-3

COc1ccc2c(c1O)OC[C@H]1c3ccc(O)cc3O[C@@H]21
inactive: all assays above

C=C(C(=O)O)[C@@H]1CC=C2CCC[C@H](C)[C@@]2(C)C1
inactive: all assays above

COc1ccc(C(OC2OC(CO)C(O)C(O)C2O)C(C)O)cc1 (stereo not drawn)
inactive: all assays above

COc1c2c(c(C)c3c1C(=O)OC3)OC1(C)CC(O)C3(O)C(C)(C)OC(=O)CCC3(C)C1C2 (stereo not drawn)
inactive: NIH3T3 inactive [at 17.4 µM] | C33A | CAOV3 | CASKI | Es-2 | HeLa | Hek293T | JEG-3

C=CC(C)(CC/C=C(\C)CC/C=C(\C)CC(O)/C=C(\C)C(=O)O)O[C@@H]1O[C@H](CO)[C@@H](O)[C@H](O)[C@H]1O[C@@H]1O[C@H](CO)[C@@H](O)[C@H](O)[C@H]1O (stereo partly drawn)
inactive: NIH3T3 inactive [at 17.4 µM] | C33A | CAOV3 | CASKI | Es-2 | HeLa | Hek293T | JEG-3

C[C@H]1[C@H](C)CC[C@]2(C(=O)O)CC[C@]3(C(=O)O)C(=CCC4[C@@]5(C)CC[C@H](O[C@@H]6O[C@H](C)[C@@H](O)[C@H](O)[C@H]6O)C(C)(C)C5CC[C@]43C)[C@H]12 (stereo partly drawn)
inactive: NIH3T3 inactive [at 17.4 µM] | C33A | CAOV3 | CASKI | Es-2 | HeLa | Hek293T | JEG-3

COc1cc(/C=C/c2cc(O)cc(O[C@@H]3O[C@H](CO)[C@@H](O)[C@H](O)[C@H]3O)c2)ccc1O
inactive: NIH3T3 inactive [at 17.4 µM] | C33A | CAOV3 | CASKI | Es-2 | HeLa | Hek293T | JEG-3

CC(=O)O[C@H]1[C@H](C)[C@@H](O)[C@H]2[C@@H]1C=C(C(=O)O)[C@H]1C[C@@H]3[C@H]([C@H]21)[C@H]1C(=O)O[C@@H]2CC[C@@]3(C)O[C@]1(O)[C@@H]2C
inactive: NIH3T3 inactive [at 17.4 µM] | C33A | CAOV3 | CASKI | Es-2 | HeLa | Hek293T | JEG-3

C[C@H]1C[C@H]2[C@@H]3CCC4=CC(=O)C=C[C@]4(C)[C@@]3(F)[C@@H](O)C[C@]2(C)[C@@]1(O)C(=O)COP(=O)(O)O
inactive: all assays above
